From PubChem BioAssay (NCATS)
Results filed as inconclusive are left out. A number with no mark means an inactive call. Calls of active or inactive are those of the source. Calls follow the shape of the dose curve; as a rule, active = well fitted curve in the direction sought with a large enough effect; inconclusive = small, poorly fitted or top-dose-only effect, or another doubt; inactive = no such curve, though single readings can be large; an effect the other way counts as inactive or inconclusive.

experiment: qHTS of pediatric cancer cell lines to identify multiple opportunities for drug repurposing: Primary screen for U-2 OS cells (AID 1347096); conditions: U-2 OS viability, CellTiter-Glo luminescence, 48 h; series mostly up to 46 µM; activity change, negative = cytotoxic: at the top concentration;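 also: plate controls were DMSO wells for no effect and bortezomib positive control wells for full effect; nearly all actives have a fitted effect of over 50% in size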
In short: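 Viability after 48 h compound treatment at 37C, 500-1,000 cells/well, read as ATP luminescence with CellTiter-Glo. Primary screens used 11-point (MIPE, 0.78 nM-46 µM) or 8-point (NPC, 0.59 nM-46 µM) final concentrations; follow-up screens used 11-point dilutions.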

| Compound | activity change, negative = cytotoxic |
| --- | --- |
| CCC(C(=O)OCCOCCN(CC)CC)c1ccccc1 (stereo unspecified) | -1.69% |
| c1ccc(-c2nc[nH]c2-c2ccccc2)cc1 | -4.35% |
| CC(CNC1CCCCC1)OC(=O)c1ccccc1 (stereo unspecified) | -9.1% |
| CCCCCCCCCCC[C@@H](C[C@@H]1OC(=O)[C@H]1CCCCCC)OC(=O)[C@H](CC(C)C)NC=O | 7.42% |
| CNCCc1ccccn1 | 14.7% |
| C#C[C@]1(O)CC[C@H]2[C@@H]3CCC4=CC(=O)CC[C@@H]4[C@H]3CC[C@@]21CC | -7.42% |
| CCN[C@@H]1C[C@H](N)[C@@H](OC2OC(CN)=CCC2N)[C@H](O)[C@H]1O[C@H]1OC[C@](C)(O)[C@H](NC)[C@H]1O (stereo partly specified) | 2.58% [at 0.597 µM] |
| O=[N+]([O-])c1cccc(S(=O)(=O)NCCNS(=O)(=O)c2cccc([N+](=O)[O-])c2)c1 | -5.12% |
| C#C[C@]1(O)CC[C@H]2[C@@H]3CCC4=Cc5oncc5C[C@]4(C)[C@H]3CC[C@@]21C | -22.3% |
| COc1cc([C@H]2Oc3cc([C@H]4Oc5cc(O)cc(O)c5C(=O)[C@@H]4O)ccc3O[C@@H]2CO)ccc1O | -15% |
| CCc1oc2ccccc2c1C(=O)c1cc(I)c(O)c(I)c1 | -5.06% |
| CN(Cc1ccc(C(C)(C)C)cc1)Cc1cccc2ccccc12 | -5.63% |
| O=C1C(=O)c2ccccc2C(O)=C1C1CCC(c2ccc(Cl)cc2)CC1 (stereo unspecified) | 4.8% |
| CCc1ccc(C(=O)C(C)CN2CCCCC2)cc1 (stereo unspecified) | -3.82% |
| COc1cc(C(=O)NCc2ccc(OCCN(C)C)cc2)cc(OC)c1OC | -14.8% |
| CC(=O)NCCCCCC(=O)O | -2.21% |
| CN1CCN(CCC(=O)N2c3ccccc3Sc3ccc(C(F)(F)F)cc32)CC1 | -17.9% |
| CNCCCCOc1ccccc1Cc1ccccc1 | -17.7% |

| Compound | activity change, negative = cytotoxic |
| --- | --- |
| CCOC(=O)Nc1ccc2c(c1)N(C(=O)CCN1CCOCC1)c1ccccc1S2 | -14.7% |
| CCOC(=O)c1ccc(N)cc1 | -9.18% |
| NC(=O)c1ccccc1O | -1.37% |
| CC(=O)Nc1ccc(S(=O)(=O)Nc2ccc([N+](=O)[O-])cc2)cc1 | 4.09% |
| CC(C)(Cc1c[nH]c2ccccc12)NCC(O)COc1ccccc1C#N (stereo unspecified) | -4.02% |
| CCCCN1C[C@H](O)[C@@H](O)[C@H](O)[C@H]1CO | -2.09% |
| CCCCCCCCCCCCSCCOCCO | 5.7% |
| C[C@H]1[C@H]2CC[C@H]3[C@@H]4CC=C5C[C@@H](N(C)C)CC[C@]5(C)[C@H]4CC[C@]23CN1C | -12.1% |
| O=C(c1ccc(F)cc1)C1CCN(CCn2c(=S)[nH]c3ccccc3c2=O)CC1 | -2.65% |
| CCCCC(CC)CN1CN(CC(CC)CCCC)CC(C)(N)C1 (stereo unspecified) | -11.4% |
| CCC1Nc2cc(Cl)c(S(N)(=O)=O)cc2S(=O)(=O)N1 (stereo unspecified) | 4.31% |
| CCc1oc2ccccc2c1C(=O)c1cc(Br)c(O)c(Br)c1 | 1.07% |
| CCNC(=O)NCc1cccc(Cl)c1 | -1.94% |
| O=C(N/N=C/c1ccc([N+](=O)[O-])o1)c1ccc(O)cc1 | -29.4% |
| O=C(CCN1CCN2CCCC2C1)N1c2ccccc2Sc2ccc(Cl)cc21 (stereo unspecified) | -17.3% [at 16.1 µM] |
| CCN(CC)CCOC(=O)C(Cc1cccc2ccccc12)CC1CCCO1 (stereo unspecified) | -12.6% |
| CCCCCCCCCCCCOCCOCCOCCOCCOCCOCCOCCOCCOCCO | -8.99% |
| OC[C@H]1O[C@@H](Oc2ccc(O)cc2)[C@H](O)[C@@H](O)[C@@H]1O | 4.92% |

experiment: qHTS of pediatric cancer cell lines to identify multiple opportunities for drug repurposing: Primary screen for Saos-2 cells (AID 1347097); conditions: Saos-2 viability, CellTiter-Glo ATP luminescence, 48 h; series mostly up to 46 µM; activity change, negative = cytotoxic: at the top concentration; also: % is scaled to controls: 0 for no effect and ±100 for the full control effect; nearly all actives have a fitted effect of over 40% in size
In short: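 Quantitative HTS format: each compound titrated (MIPE 11 points from 0.78 nM, NPC 8 points from 0.59 nM) onto cells plated 5 hours earlier. After 48 h at 37 degrees C, CellTiter-Glo luminescence was recorded.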

| Compound | activity change, negative = cytotoxic |
| --- | --- |
| CC(=O)Nc1ccc(S(=O)(=O)Nc2ccc([N+](=O)[O-])cc2)cc1 | 8.63% |
| CC(C)(Cc1c[nH]c2ccccc12)NCC(O)COc1ccccc1C#N (stereo unspecified) | -5.07% |
| O=C(c1ccc(F)cc1)C1CCN(CCn2c(=S)[nH]c3ccccc3c2=O)CC1 | 41.5% |
| O=C(N/N=C/c1ccc([N+](=O)[O-])o1)c1ccc(O)cc1 | -4.67% |

experiment: qHTS of pediatric cancer cell lines to identify multiple opportunities for drug repurposing: Primary screen for SK-N-SH cells (AID 1347098); conditions: SK-N-SH viability, CellTiter-Glo luminescence, 48 h; series mostly up to 57 µM; activity change, negative = cytotoxic: at the top concentration; also: nearly all actives have a fitted effect of over 65% in size; also: potency is read from the fitted curve at half-maximal effect;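 as to activity change, negative = cytotoxic: DMSO served as neutral control and bortezomib at 2.3 µM as positive control; % is scaled to controls: 0 for no effect and ±100 for the full control effect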
In short: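 Cells (500-1,000/well) rested 5 h, then received compounds for 48 h; metabolically active cells were measured by CellTiter-Glo luminescence. Final concentrations spanned up to 46 µM (MIPE, 11-point) or 0.59 nM-46 µM (NPC, 8-point) in primary screens, 11-point in follow-ups.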

| Compound | activity change, negative = cytotoxic | Potency |
| --- | --- | --- |
| CCC(C(=O)OCCOCCN(CC)CC)c1ccccc1 (stereo unspecified) | 4.17% |  |
| c1ccc(-c2nc[nH]c2-c2ccccc2)cc1 | -20.4% |  |
| CC(CNC1CCCCC1)OC(=O)c1ccccc1 (stereo unspecified) | -5.9% |  |
| CCCCCCCCCCC[C@@H](C[C@@H]1OC(=O)[C@H]1CCCCCC)OC(=O)[C@H](CC(C)C)NC=O | 5.62% |  |
| CNCCc1ccccn1 | -6.06% |  |
| C#C[C@]1(O)CC[C@H]2[C@@H]3CCC4=CC(=O)CC[C@@H]4[C@H]3CC[C@@]21CC | -1.7% |  |
| CCN[C@@H]1C[C@H](N)[C@@H](OC2OC(CN)=CCC2N)[C@H](O)[C@H]1O[C@H]1OC[C@](C)(O)[C@H](NC)[C@H]1O (stereo partly specified) | -5.21% [at 0.741 µM] |  |
| O=[N+]([O-])c1cccc(S(=O)(=O)NCCNS(=O)(=O)c2cccc([N+](=O)[O-])c2)c1 | -17.1% |  |
| C#C[C@]1(O)CC[C@H]2[C@@H]3CCC4=Cc5oncc5C[C@]4(C)[C@H]3CC[C@@]21C | -21.1% |  |
| COc1cc([C@H]2Oc3cc([C@H]4Oc5cc(O)cc(O)c5C(=O)[C@@H]4O)ccc3O[C@@H]2CO)ccc1O | -15.4% |  |
| CCc1oc2ccccc2c1C(=O)c1cc(I)c(O)c(I)c1 | -15.4% |  |
| CN(Cc1ccc(C(C)(C)C)cc1)Cc1cccc2ccccc12 | -21.2% |  |
| O=C1C(=O)c2ccccc2C(O)=C1C1CCC(c2ccc(Cl)cc2)CC1 (stereo unspecified) | -4.9% |  |
| COc1cc(C(=O)NCc2ccc(OCCN(C)C)cc2)cc(OC)c1OC | -8.9% |  |
| CC(=O)NCCCCCC(=O)O | -19.7% |  |
| CN1CCN(CCC(=O)N2c3ccccc3Sc3ccc(C(F)(F)F)cc32)CC1 |  | 9.7 µM (active) |

| Compound | activity change, negative = cytotoxic | Potency |
| --- | --- | --- |
| CNCCCCOc1ccccc1Cc1ccccc1 |  | 24.4 µM (active) |
| CCOC(=O)Nc1ccc2c(c1)N(C(=O)CCN1CCOCC1)c1ccccc1S2 | -38.5% |  |
| CCOC(=O)c1ccc(N)cc1 | 2.16% |  |
| NC(=O)c1ccccc1O | -3.42% |  |
| CCCCN1C[C@H](O)[C@@H](O)[C@H](O)[C@H]1CO | 9.83% |  |
| CCCCCCCCCCCCSCCOCCO | 14.8% |  |
| C[C@H]1[C@H]2CC[C@H]3[C@@H]4CC=C5C[C@@H](N(C)C)CC[C@]5(C)[C@H]4CC[C@]23CN1C | 2.94% |  |
| CCCCC(CC)CN1CN(CC(CC)CCCC)CC(C)(N)C1 (stereo unspecified) | -4.35% |  |
| CCC1Nc2cc(Cl)c(S(N)(=O)=O)cc2S(=O)(=O)N1 (stereo unspecified) | -14.5% |  |
| CCc1oc2ccccc2c1C(=O)c1cc(Br)c(O)c(Br)c1 |  | 19.4 µM (active) |
| CCNC(=O)NCc1cccc(Cl)c1 | -5.37% |  |
| O=C(CCN1CCN2CCCC2C1)N1c2ccccc2Sc2ccc(Cl)cc21 (stereo unspecified) | -11.2% [at 20 µM] |  |
| CCN(CC)CCOC(=O)C(Cc1cccc2ccccc12)CC1CCCO1 (stereo unspecified) | -27.3% |  |
| CCCCCCCCCCCCOCCOCCOCCOCCOCCOCCOCCOCCOCCO | -16.2% |  |
| OC[C@H]1O[C@@H](Oc2ccc(O)cc2)[C@H](O)[C@@H](O)[C@@H]1O | 3.62% |  |
